Records with an inconclusive call do not appear. Where a call stands in place of a potency, no number is given. The source made the active and inactive calls. The call rests on the fitted dose curve; in most records, active means well fitted curve in the direction sought with a large enough effect; inconclusive means small, poorly fitted or top-dose-only effect, or another doubt; inactive means no such curve, though single readings can be large; an effect the other way counts as inactive or inconclusive.
How the values were obtained:
[1] = Viability counterscreen for agonist of constitutive androstane receptor (CAR) against the NCATS DSHEA and TCM libraries (AID 1794838);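 further: HepG2 cells with CYP2B6 reporter and hCAR plus 0.75 µM PK11195 antagonist; cells exposed to compound for 24 h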
How it was run: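 Cell viability, from CellTiter-Fluor fluorescence (405/540 nm), was scored after a 24 h, 37C exposure of HepG2 cells carrying CYP2B6 reporter and hCAR to test substances in presence of 0.75 uM PK11195.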

[2] = target: Nuclear receptor subfamily 1 group I member 3 (Homo sapiens) (UniProt Q14994); experiment: Primary qHTS for agonist of constitutive androstane receptor (CAR) against the NCATS DSHEA and TCM libraries (AID 1794839);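 further: HepG2 cells expressing human CAR with a CYP2B6 reporter plus PK11195 antagonist; luciferase reporter luminescence read with ONE-Glo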
Sequence of Nuclear receptor subfamily 1 group I member 3 (Homo sapiens) (Q14994 whole entry, looked up): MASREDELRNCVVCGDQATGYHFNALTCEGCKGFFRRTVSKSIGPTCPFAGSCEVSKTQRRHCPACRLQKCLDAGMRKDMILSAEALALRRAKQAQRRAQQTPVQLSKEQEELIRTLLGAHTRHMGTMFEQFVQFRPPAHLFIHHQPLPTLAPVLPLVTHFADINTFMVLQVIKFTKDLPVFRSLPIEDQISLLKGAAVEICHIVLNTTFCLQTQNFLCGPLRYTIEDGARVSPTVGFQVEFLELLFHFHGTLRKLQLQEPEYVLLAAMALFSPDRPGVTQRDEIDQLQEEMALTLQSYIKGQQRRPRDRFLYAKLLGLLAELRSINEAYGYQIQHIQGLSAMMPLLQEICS
Description: (§1) National Center for Advancing Translational Sciences (NCATS), Rockville, MD
(§2) National Institute of Health (NIH), Bethesda, Maryland
Dietary Supplements and Natural Products have minor oversight of their safety and efficacy. We assembled a collection of Dietary Supplements and Natural Products (DSNP) as well as Traditional Chinese Medicinal (TCM) Plant extracts, which were screened against an in vitro panel of assays, including a liver cytochrome p450 enzyme panel, CAR/PXR signaling pathways, and P-gp transporter assays, to assess their activity. This pipeline facilitated the interrogation of Natural Product-Drug Interaction (NaPDI) through prominent metabolizing pathways. In addition, we compared the activity profiles of the DSNP/TCM substances with those of an approved drug collection. Many of the approved drugs have well-annotated mechanisms of action (MOA) while the MOAs for most of the DSNP and TCM samples remain unknown. […] Overall, we highlight four significant bioactivity profiles (measured by p-values) as examples of this prediction. […]
8; Detector 1; Fluorescence intensity; ViewLux plate reader (excitation 405 nm, emission 540 nm). […]
11; Detector 2; Luminescence intensity; ViewLux. […]
8. Fluorescence intensity (Ex/Em = 405 nm/540 nm) is obtained using the ViewLux plate reader to determine cell viability. […]
10. Luminescence intensity is read using the ViewLux detector. […]

[3] = target: Cytochrome P450 3A4 (Homo sapiens) (UniProt P08684); experiment: qHTS for inhibitors of CYP3A4 against the NCATS DSHEA and TCM libraries (AID 1919971);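 further: inhibition lowers luminescence from luciferin made by CYP3A4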
Sequence of Cytochrome P450 3A4 (Homo sapiens) (P08684 whole entry, looked up, canonical isoform): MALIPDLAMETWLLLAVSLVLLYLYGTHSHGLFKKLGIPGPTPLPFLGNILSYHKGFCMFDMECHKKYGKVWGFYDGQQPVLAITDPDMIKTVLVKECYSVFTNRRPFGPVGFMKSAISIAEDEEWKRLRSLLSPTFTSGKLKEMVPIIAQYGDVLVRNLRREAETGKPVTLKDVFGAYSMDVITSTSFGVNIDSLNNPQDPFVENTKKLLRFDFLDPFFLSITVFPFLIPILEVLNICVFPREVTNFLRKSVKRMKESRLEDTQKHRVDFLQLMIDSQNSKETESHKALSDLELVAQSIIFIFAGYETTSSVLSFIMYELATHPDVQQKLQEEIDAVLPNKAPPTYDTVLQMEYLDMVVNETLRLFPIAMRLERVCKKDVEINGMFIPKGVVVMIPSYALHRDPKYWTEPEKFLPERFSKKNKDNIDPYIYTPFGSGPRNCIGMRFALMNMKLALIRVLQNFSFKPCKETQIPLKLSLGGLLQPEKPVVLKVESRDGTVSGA
How it was run: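 Isoform-specific enzyme and substrate levels; enzyme-free wells as background. Reaction: 1x NADPH regenerating system, 30-45 min, room temperature, shielded from light; luminescent detection reagent added, 30 min.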

[4] = target: Cytochrome P450 2D6 (Homo sapiens) (UniProt P10635); experiment: qHTS for inhibitors of CYP2D6 against the NCATS DSHEA and TCM libraries (AID 1919972)
Sequence of Cytochrome P450 2D6 (Homo sapiens) (P10635 whole entry, looked up): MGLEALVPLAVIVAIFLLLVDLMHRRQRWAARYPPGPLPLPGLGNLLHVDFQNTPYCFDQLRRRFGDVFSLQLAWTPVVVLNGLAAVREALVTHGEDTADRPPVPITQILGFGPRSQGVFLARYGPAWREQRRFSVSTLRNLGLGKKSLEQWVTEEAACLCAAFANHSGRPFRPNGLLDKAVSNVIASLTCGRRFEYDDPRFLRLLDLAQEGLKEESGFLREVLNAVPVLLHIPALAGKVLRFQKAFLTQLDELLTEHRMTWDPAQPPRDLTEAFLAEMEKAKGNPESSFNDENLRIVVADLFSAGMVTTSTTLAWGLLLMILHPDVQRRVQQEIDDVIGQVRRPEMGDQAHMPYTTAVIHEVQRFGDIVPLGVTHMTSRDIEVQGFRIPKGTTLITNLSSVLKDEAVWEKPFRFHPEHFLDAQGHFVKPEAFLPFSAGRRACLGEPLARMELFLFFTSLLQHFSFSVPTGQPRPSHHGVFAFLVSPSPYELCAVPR
How it was run: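 qHTS, concentration–response format with most substances from 19.5 nM. CYP2D6 + pro-luciferin substrate, 15 min with compound, then 1x NADPH regen, 30–45 min RT dark. Glo detection 30 min, luminescence. Quinidine control.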

[5] = target: Cytochrome P450 2C19 (Homo sapiens) (UniProt P33261); experiment: qHTS for inhibitors of CYP2C19 against the NCATS DSHEA and TCM libraries (AID 1919974); details: CYP2C19 enzyme inhibition, luminescence qHTS;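 further: luminescence from luciferin released by CYP2C19 oxidation of a pro-luciferin substrate; potency means the concentration at half of the fitted maximal effect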
Sequence of Cytochrome P450 2C19 (Homo sapiens) (P33261 whole entry, looked up): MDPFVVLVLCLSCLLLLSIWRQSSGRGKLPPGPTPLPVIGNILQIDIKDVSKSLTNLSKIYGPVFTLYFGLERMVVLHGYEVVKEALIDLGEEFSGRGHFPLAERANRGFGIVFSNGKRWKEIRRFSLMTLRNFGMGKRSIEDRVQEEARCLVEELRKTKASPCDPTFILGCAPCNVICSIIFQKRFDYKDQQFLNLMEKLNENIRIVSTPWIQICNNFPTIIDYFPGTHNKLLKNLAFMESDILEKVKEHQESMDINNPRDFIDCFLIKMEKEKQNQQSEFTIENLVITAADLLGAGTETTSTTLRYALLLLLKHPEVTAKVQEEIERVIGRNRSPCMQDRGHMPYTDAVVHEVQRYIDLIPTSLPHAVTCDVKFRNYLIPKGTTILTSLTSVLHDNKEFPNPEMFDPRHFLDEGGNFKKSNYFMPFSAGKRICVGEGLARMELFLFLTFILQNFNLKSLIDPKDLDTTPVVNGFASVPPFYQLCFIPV
Description: Assay Development and Screening Technology Laboratory (ADST)
as §1, §2
Dietary Supplements and Natural Products have minor oversight of their safety and efficacy. We assembled a collection of Dietary Supplements and Natural Products (DSNP) as well as Traditional Chinese Medicinal (TCM) Plant extracts, which were screened against an in vitro panel of assays, including a liver cytochrome p450 enzyme panel, CAR/PXR signaling pathways, and P-gp transporter assays, to assess their activity. This pipeline facilitated the interrogation of Natural Product-Drug Interaction (NaPDI) through prominent metabolizing pathways. In addition, we compared the activity profiles of the DSNP/TCM substances with those of an approved drug collection. Many of the approved drugs have well-annotated mechanisms of action (MOA) while the MOAs for most of the DSNP and TCM samples remain unknown. […] Overall, we highlight four significant bioactivity profiles (measured by p-values) as examples of this prediction. […] To profile potential P-gp activity, a differential cell viability was measured against two cell lines: a parental KB-3-1 human cervical adenocarcinoma cell line and the drug-resistant subline KB-8-5-11 that overexpresses P-gp. […]
9; Read; Luminescence; ViewLux plate reader. […]

[6] = target: Nuclear receptor subfamily 1 group I member 2 (Homo sapiens) (UniProt O75469); experiment: Dual reporter qHTS for agonist of Pregnane X Receptor (hPXR) against the NCATS DSHEA and TCM libraries: Luminescence readout (AID 1920059)
Sequence of Nuclear receptor subfamily 1 group I member 2 (Homo sapiens) (O75469 whole entry, looked up): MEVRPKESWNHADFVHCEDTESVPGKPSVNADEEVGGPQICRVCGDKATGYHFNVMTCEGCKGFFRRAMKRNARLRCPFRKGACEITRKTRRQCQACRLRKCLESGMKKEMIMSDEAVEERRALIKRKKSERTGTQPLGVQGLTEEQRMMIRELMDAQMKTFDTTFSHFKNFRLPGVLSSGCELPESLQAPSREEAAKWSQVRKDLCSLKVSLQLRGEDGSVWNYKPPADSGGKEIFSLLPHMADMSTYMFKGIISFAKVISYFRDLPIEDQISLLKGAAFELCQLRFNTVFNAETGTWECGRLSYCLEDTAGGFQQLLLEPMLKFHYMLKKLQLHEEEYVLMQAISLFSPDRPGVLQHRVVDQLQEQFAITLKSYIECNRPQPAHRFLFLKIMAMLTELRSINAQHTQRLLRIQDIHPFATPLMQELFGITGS
How it was run: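 Luminescent PXR reporter read (ONE-Glo) after a CellTiter-Fluor viability read, following 24 h, 37C treatment of HepG2 cells stably carrying hPXR-Luc.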

[7] = target: Metallo-beta-lactamase type 2 (Klebsiella pneumoniae) (UniProt C7C422); experiment: qHTS to identify inhibitors of the New Delhi Metallo-beta-lactamase (NDM): assay validation screen against the NCATS LOPAC Collection (AID 1794843); further: potency means the concentration at half of the fitted maximal effect
Sequence of Metallo-beta-lactamase type 2 (Klebsiella pneumoniae) (C7C422 whole entry, looked up): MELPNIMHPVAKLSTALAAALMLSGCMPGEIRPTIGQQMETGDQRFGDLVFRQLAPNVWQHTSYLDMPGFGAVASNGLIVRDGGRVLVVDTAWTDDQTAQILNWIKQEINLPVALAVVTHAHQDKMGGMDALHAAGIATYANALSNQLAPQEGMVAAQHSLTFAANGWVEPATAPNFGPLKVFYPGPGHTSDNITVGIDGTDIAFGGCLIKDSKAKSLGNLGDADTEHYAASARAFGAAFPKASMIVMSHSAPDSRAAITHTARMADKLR
How it was run: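 NDM-1 at 2 nM final in 50 mM HEPES pH 7.0, 1 uM ZnSO4, 0.01% Tween20, preincubated with LOPAC compounds pinned in DMSO; 50 uM nitrocefin (stock) added. Hydrolysis read as absorbance at 485 nm in the plateau phase.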

[8] = target: Glutathione peroxidase 1 (Homo sapiens) (UniProt P07203); experiment: Primary qHTS Assay for Inhibitors of Recombinant Selenoprotein Glutathione Peroxidase 1 (GPX1) (AID 1845191); further: nearly all actives have a fitted effect of over 65% in size
Sequence of Glutathione peroxidase 1 (Homo sapiens) (P07203 whole entry, looked up): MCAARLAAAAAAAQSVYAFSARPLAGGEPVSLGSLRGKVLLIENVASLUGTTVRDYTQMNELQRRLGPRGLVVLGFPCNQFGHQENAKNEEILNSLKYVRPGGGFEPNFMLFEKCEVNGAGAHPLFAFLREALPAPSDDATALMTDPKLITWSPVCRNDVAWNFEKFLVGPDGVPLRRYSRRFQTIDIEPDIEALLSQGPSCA
How it was run: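 NADPH consumption tracked by fluorescence at 340/450 nm between t=0 and t=15 min, room temperature. Final mix: 10 nM GPX1, 100 nM glutathione reductase, 1 mM GSH, 0.5 mM NADPH, 0.5 mM cumene hydroperoxide, 0.01% BSA; 30 min compound–enzyme preincubation.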

[9] = target: Phospholipid hydroperoxide glutathione peroxidase GPX4 (Homo sapiens) (UniProt P36969); experiment: Primary qHTS Assay for Inhibitors of Recombinant Selenoprotein Glutathione Peroxidase 4 (GPX4) (AID 1845192); further: nearly all actives have a fitted effect of over 65% in size
Sequence of Phospholipid hydroperoxide glutathione peroxidase GPX4 (Homo sapiens) (P36969 whole entry, looked up): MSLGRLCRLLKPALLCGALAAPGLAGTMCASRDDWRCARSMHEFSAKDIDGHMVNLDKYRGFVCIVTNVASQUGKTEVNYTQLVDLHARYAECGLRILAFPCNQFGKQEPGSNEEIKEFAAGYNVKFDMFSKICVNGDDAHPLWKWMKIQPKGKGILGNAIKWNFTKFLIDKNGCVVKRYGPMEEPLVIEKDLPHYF
How it was run: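 NADPH consumption followed by fluorescence at 340/450 nm, t=0 and after 15 min at room temperature. Reaction started with cumene hydroperoxide (0.5 mM final) after 30 min compound–GPX4 preincubation; final 200 nM GPX4, 100 nM GR, 1 mM GSH, 0.5 mM NADPH.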

In the case of O=C(O)c1cc(O)c(O)c(O)c1, the outcome [1] is reported as “inactive”, the outcome [2] is reported as “inactive” and the outcome [3] is reported as “inactive”. For the same compound, the outcome [4] was “inactive”, the Potency [5] was 3.55 µM (active) and the outcome [6] was “inactive”.
For C[S+](CC[C@H](N)C(=O)O)C[C@H]1O[C@@H](n2cnc3c(N)ncnc32)[C@H](O)[C@@H]1O (some centres undefined), the outcome [1] was “inactive”, the outcome [3] was “inactive” and the outcome [4] was “inactive”. The Potency [5] was 3.98 µM (active).
With CCCCCCCCCCCCCCCCCC(=O)O the outcome [6] was “inactive”.
In the case of O=C(/C=C/c1ccc(O)cc1)c1ccc(O)cc1O, the Potency [7] is reported as “inactive”, the Potency [8] is reported as “inactive” and the Potency [9] is reported as “inactive”.
In the case of CC(=O)/C=C1\C(=O)N(C)c2ccccc21, the Potency [7] is reported as “inactive”, the Potency [8] is reported as “inactive” and the Potency [9] is reported as “inactive”.
For Brc1c(Br)c(Br)c2n[nH]nc2c1Br, the Potency [7] was “inactive”, the Potency [8] was “inactive” and the Potency [9] was “inactive”.
For C[N+](C)(C)CCOP(=O)(O)OP(=O)([O-])OC[C@H]1O[C@@H](n2ccc(N)nc2=O)[C@H](O)[C@@H]1O, the Potency [7] was “inactive”, the Potency [8] was “inactive” and the Potency [9] was “inactive”.
With CC[C@@H](C)[C@H]1O[C@]2(CC[C@H]1C)C[C@@H]1C[C@@H](CC=C(C)[C@@H](O[C@H]3C[C@H](OC)[C@@H](O[C@H]4C[C@H](OC)[C@@H](O)[C@H](C)O4)[C@H](C)O3)[C@@H](C)C=CC=C3CO[C@@H]4[C@H](O)C(C)=C[C@@H](C(=O)O1)[C@]34O)O2 the Potency [7] was “inactive”, the Potency [8] was “inactive” and the Potency [9] was “inactive”.
In the case of NCCCCC(=O)O, the Potency [7] is reported as “inactive”, the Potency [8] is reported as “inactive” and the Potency [9] is reported as “inactive”.
With N#C/C(=C\c1ccc(-c2cc(Cl)ccc2Cl)o1)C(=O)Nc1cccc2ncccc12 the Potency [7] was “inactive”, the Potency [8] was “inactive” and the Potency [9] was “inactive”.
With O=C1NC(O)=NC1(c1ccccc1)c1ccccc1 the Potency [7] was “inactive”, the Potency [8] was “inactive” and the Potency [9] was “inactive”.
With NC(=O)C1=CN(C2OC(COP(=O)(O)OP(=O)(O)OC[C@H]3O[C@@H](n4cnc5c(N)ncnc54)[C@H](OP(=O)(O)O)[C@@H]3O)C(O)C2O)C=CC1 (some centres undefined) the Potency [7] was “inactive”, the Potency [8] was “inactive” and the Potency [9] was “inactive”.
For CN1[C@@H](CC(=O)c2ccccc2)CCC[C@H]1C[C@H](O)c1ccccc1, the Potency [7] was “inactive”, the Potency [8] was “inactive” and the Potency [9] was “inactive”.
In the case of NC[C@H]1O[C@@H](n2cnc3c(N)ncnc32)[C@H](O)[C@@H]1O, the Potency [7] is reported as “inactive”, the Potency [8] is reported as “inactive” and the Potency [9] is reported as “inactive”.
For O=c1[nH]c2cc([N+](=O)[O-])c([N+](=O)[O-])cc2[nH]c1=O, the Potency [7] was “inactive”, the Potency [8] was “inactive” and the Potency [9] was “inactive”.
With C=CC(N)CCC(=O)O (centres undefined) the Potency [7] was “inactive”, the Potency [8] was “inactive” and the Potency [9] was “inactive”.
In the case of CN(C)CCC(c1ccc(Cl)cc1)c1ccccn1 (centres undefined), the Potency [7] is reported as “inactive”, the Potency [8] is reported as “inactive” and the Potency [9] is reported as “inactive”.
With O=C1NC(=O)/C(=C/c2ccc3nccnc3c2)S1 the Potency [7] was “inactive”, the Potency [8] was “inactive” and the Potency [9] was “inactive”.
With COc1cc(OC)c(/C=C2/C(=O)Nc3ccccc32)c(OC)c1 the Potency [7] was “inactive”, the Potency [8] was “inactive” and the Potency [9] was “inactive”.
For CN(C)c1ccc(/C=C2\C(=O)Nc3ccccc32)cc1, the Potency [7] was “inactive”, the Potency [8] was “inactive” and the Potency [9] was “inactive”.
In the case of c1cnc2c(c1)ccc1cccnc12, the Potency [7] is reported as 20 µM (active), the Potency [8] is reported as “inactive” and the Potency [9] is reported as “inactive”.
With C[N+]1(C)C2CC(OC(=O)[C@H](CO)c3ccccc3)CC1C1OC12 (some centres undefined) the Potency [7] was “inactive”, the Potency [8] was “inactive” and the Potency [9] was “inactive”.
With Nc1nc(SCc2ccc([N+](=O)[O-])cc2)c2ncn([C@@H]3O[C@H](CO)[C@@H](O)[C@H]3O)c2n1 the Potency [7] was “inactive”, the Potency [8] was “inactive” and the Potency [9] was “inactive”.
In the case of CC[C@H]1OC(=O)[C@H](C)[C@@H](O[C@H]2C[C@@](C)(OC)[C@@H](O)[C@H](C)O2)[C@H](C)[C@@H](O[C@@H]2O[C@H](C)C[C@H](NC)[C@H]2O)[C@](C)(O)C[C@@H](C)CN(C)[C@H](C)[C@@H](O)[C@]1(C)O, the Potency [7] is reported as “inactive”, the Potency [8] is reported as “inactive” and the Potency [9] is reported as “inactive”.
For Cn1c(=O)c2[nH]c(-c3ccccc3)nc2n(C)c1=O, the Potency [7] was “inactive”, the Potency [8] was “inactive” and the Potency [9] was “inactive”.
With NC(N)=NC(=O)c1nc(Cl)c(N2CCCCCC2)nc1N the Potency [7] was “inactive”, the Potency [8] was “inactive” and the Potency [9] was “inactive”.
For CCOC(=O)N1CCN(/[N+]([O-])=N/Oc2ccc([N+](=O)[O-])cc2[N+](=O)[O-])CC1, the Potency [7] was “inactive”, the Potency [8] was “inactive” and the Potency [9] was “inactive”.
With Oc1ccc(C2CNCc3sccc32)cc1O (centres undefined) the Potency [7] was “inactive”, the Potency [8] was “inactive” and the Potency [9] was “inactive”.
For O=C1/C(=C/c2ccsc2)CC/C1=C\c1cccs1, the Potency [7] was “inactive”, the Potency [8] was “inactive” and the Potency [9] was “inactive”.
For NO, the Potency [7] was “inactive”, the Potency [8] was “inactive” and the Potency [9] was “inactive”.
In the case of N#C/C(=C\c1ccc(O)c(O)c1)C(=O)c1ccc(O)c(O)c1, the Potency [7] is reported as “inactive”, the Potency [8] is reported as “inactive” and the Potency [9] is reported as “inactive”.
In the case of Cc1ccc(O)c(N=Nc2ccccc2)n1, the Potency [7] is reported as “inactive”, the Potency [8] is reported as “inactive” and the Potency [9] is reported as “inactive”.
In the case of O=c1[nH]c2cc(C(F)(F)F)ccc2n1-c1cc(C(F)(F)F)ccc1O, the Potency [7] is reported as “inactive”, the Potency [8] is reported as “inactive” and the Potency [9] is reported as “inactive”.
For Nc1nc(Cl)nc2c1ncn2[C@@H]1O[C@H](COP(=O)(O)OP(=O)(O)OP(=O)(O)O)[C@@H](O)[C@H]1O, the Potency [7] was “inactive”, the Potency [8] was “inactive” and the Potency [9] was “inactive”.
